Compounds without any hit were thinned out: in the full panel of roughly 79,000, 15% have a hit. Values without a mark were called inactive. Calls of active or inactive are those of the source. No stated cut-off is given here; in the data, active means growth inhibition above about 70%; inactive means the rest.

A short description of the assay: NCI Yeast Anticancer Drug Screen. Data for the bub3 strain (AID 167). As to conditions: S. cerevisiae bub3 mutant strain, hits give high values; at 50.0 µM unless noted. The essentials: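 Growth of a checkpoint-deficient yeast mutant is measured after compound exposure. Values represent inhibition relative to vehicle.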
As for `N#C/C(=C/c1ccccc1)c1ccccc1`, the growth inhibition is 40.9%. As to `COc1ccc(/C(=N\NC(=S)NN)C(c2ccc(OC)cc2)C2C(=O)Oc3ccccc32)cc1` (stereo not drawn), the growth inhibition was 12.7%. As for `O=C1CCCc2[nH]ccc21`, the figure is 14.8%; as for `C=C1CC2CC[C@@]34C[C@@H]5O[C@@H]6C(O[C@H]7CC[C@H](CC(=O)OC8[C@@H](C)C9OC%10C[C@]%11(C[C@@H]%12O[C@@]%13(C[C@@H](C)[C@@H]%12O%11)C[C@H](C)[C@@H]%11OC%12CC(C(O)CO)OC%12C[C@@H]%11O%13)OC%10CC9O[C@H]8C[C@H]8O[C@@H](CC[C@@H]1O2)C[C@@H](C)C8=C)O[C@@H]7[C@@H]6O3)C5O4` (stereo partly drawn), 83.2% (active); as for `O=C(OC1C2C=COC(OC3OC(CO)C(O)C(O)C3O)C2C2(CO)OC12)c1ccc(O)cc1` (stereo not drawn), 1.8%. To `CC1(C)N=C(N)N=C(N)N1c1ccc(N)cc1` belongs -21.4%; to `CC1(C)OCC2OC3(c4nc(C#N)c(N)o4)OC(C)(C)OC3C2O1` (stereo not drawn), -39.2%. `O=C(c1ccccc1)C(F)S(=O)(=O)O` (stereo not drawn): the growth inhibition is 6.2%. As for `O=C1OC(=O)C2C(Cl)C(Cl)C12` (stereo not drawn), the figure is -15.8%; as for `CC(=O)[C@@]1(O)CC[C@H]2[C@@H]3CC[C@@H]4C[C@H](O)CC[C@]4(C)[C@H]3[C@H](O)C[C@@]21C`, 11.3%; as for `N#CSc1ccc(NN)cc1`, 33.7%. As for `O=S(=O)(Cc1nc2ccccc2[nH]1)Cc1nc2ccccc2[nH]1`, the figure is 4.95%; as for `COc1ccc(NS(=O)(=O)c2ccc(NC(CNC(C)S(=O)(=O)O)S(=O)(=O)O)cc2)cc1` (stereo not drawn), -0.85%.

Values taken from PubChem BioAssay (NCI).
